Experimental findings from PubChem BioAssay (EPA / NIEHS) are described below.

Records with an inconclusive call do not appear. Some compounds were tested as several samples or in several runs, with calls that do not always agree. The source made the active and inactive calls. How the source made its calls, unless noted: active means hit-call score of the fitted dose curve at least 0.9, where 1 is the maximum; inconclusive means response in the unintended direction; inactive means score below 0.9.

One experiment deals with DIO3 (gene 1735). As to the kind of experiment: CCTE_GLTED_hDIO3: CCTE's human Deiodinase 3 (DIO3) Inhibition Assay, Great Lakes Toxicology and Ecology Division (GLTED) Lab (AID 2284055).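 Further: potency is for inhibition seen as loss of released iodide signal.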 In short, it runs like this:
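Cell-free assay with human DIO3 enzyme produced by adenovirus expression; enzyme incubated with test chemical for 3 hours. Liberated iodide then measured by Sandell-Kolthoff absorbance; loss of signal versus DMSO baseline indicates inhibition, run in triplicate.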

Experiment [1] is described as follows: CCTE_Shafer_MEA_dev_per_network_spike_spike_number_mean: CCTE's Neural Network Formation Assay for Mean Number of Spikes in a Network Spike, Shafer Lab (AID 2284053; active means hit-call score of the fitted dose curve at least 0.9, where 1 is the maximum; inactive means score below 0.9;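 on AC50: fitted as decrease in spikes per network spike relative to DMSO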). In outline: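 Rat cortical primary cultures on 48-well MEA; compound from day 0, re-dosed with full media change DIV 5, 9. Recorded DIV 5, 7, 9, 12; spikes in 0.05 s window at network-spike peak ÷ total network spikes; AUC; loss vs DMSO.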

Experiment [2] is described as follows: CCTE_Shafer_MEA_dev_per_network_spike_spike_percent: CCTE's Neural Network Formation Assay for Percent of Spikes in a Network Spike, Shafer Lab (AID 2284054; active means hit-call score of the fitted dose curve at least 0.9, where 1 is the maximum; inactive means score below 0.9). In outline:
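Primary rat cortical neurons on 16-electrode MEA wells (PEI-coated, laminin at plating), exposed from day 0 with renewal at DIV 5 and 9; spikes within 0.05 s of network-spike peaks over total spikes, AUC across days 5, 7, 9, 12.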

Experiment [3] in a line: CCTE_Shafer_MEA_dev_LDH: CCTE's Lactate Dehydrogenase Assay for Cytotoxicity in the Neural Network Formation Assay, Shafer Lab (AID 2284068).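 Further: exposure for twelve days from plating with re-dosing on DIV 5 and 9.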 In outline:
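Rat cortical primary neurons, MEA culture; dosing day 0–12, full medium plus compound exchange DIV 5, 9. Read-out: LDH enzyme activity, spectrophotometric. DMSO = negative control/baseline; signal loss → cytotoxicity.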

Experiment [4] in a line: CCTE_Shafer_MEA_acute_AB: CCTE's Alamar Blue Assay for Cytotoxicity in the Neural Acute Assay, Shafer Lab (AID 2284069).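 Further: active compounds lower the viability signal compared with DMSO wells.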 In outline:
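Read-out: resazurin fluorescence (ex 544, em 590 nm) after CTB reagent at 1:6 dilution in fresh media. Cells: primary rat cortical neuron networks, DIV 13 or 15, chemically exposed on MEA plates; DMSO as negative control/baseline.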
For orientation: The colour change of resazurin is a common sign of viable cells or microbes.

The nature of experiment [5]: CCTE_Shafer_MEA_dev_AB: CCTE's Alamar Blue Assay for Cytotoxicity in the Neural Network Formation Assay, Shafer Lab (AID 2284083).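 Further: resazurin reduction fluorescence as viability of cultured neurons; twelve days of exposure from plating with re-dosing on DIV 5 and 9.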 In outline:
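Rat cortical primary cultures, 1.5 x 10^5 cells/well on MEA; continuous compound exposure over 12 days of network development, re-dosed with full medium change DIV 5 and 9. Alamar Blue fluorescence; loss of signal = cytotoxicity vs DMSO baseline.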

Experiment [6] is described as follows: CCTE_Shafer_MEA_acute_LDH: CCTE's Lactate Dehydrogenase Assay for Cytotoxicity in the Neural Acute Assay, Shafer Lab (AID 2284086).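 Further: active means LDH release rises above DMSO vehicle level.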 In short, it runs like this: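 Primary rat cortical neurons on 48-well MEA plates, treated on day 13 or 15 post-plating. After the 40-min recording with compound, medium LDH release was read by absorbance at 490 nm. Gain of signal was fitted against DMSO negative control.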

Experiment [7] in a line: CCTE_Shafer_MEA_dev_mutual_information_norm: CCTE's Neural Network Formation Assay for Mutual Information Normalization, Shafer Lab (AID 2284091; active means hit-call score of the fitted dose curve at least 0.9, where 1 is the maximum; inactive means score below 0.9;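 on AC50: mutual information between electrodes summarised as area under curve across four recording days; potency is for a decrease in mutual information relative to DMSO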). In short, it runs like this:
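Rat cortical cultures, 48-well MEA, continuous exposure DIV 0–12 with full media/compound change DIV 5 and 9. Readout: inter-electrode mutual information, AxIS adaptive spike detection; AUC across DIV 5/7/9/12 recordings; DMSO baseline, negative fitting direction.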

`CCCCCCCCCCCCCO`: the AC50 with DIO3 (gene 1735) is 51.8 µM (active).
`CCCc1cc(=O)[nH]c(=S)[nH]1`: the AC50 is 25 µM (active) in experiment [1], 24.9 µM (active) in experiment [2], 23.8 µM (active) in experiment [3] and 24.6 µM (active) in experiment [5]. Further, the call in experiment [1], in experiment [2], in experiment [3], in experiment [4], in experiment [5] and in experiment [6] was inactive. In addition, the molecule was classed as inactive in experiment [7].
As for `C[Si]1(C)O[Si](C)(C)O[Si](C)(C)O[Si](C)(C)O1`, the molecule was called inactive in experiment [1], in experiment [2], in experiment [6] and in experiment [7].
Regarding `CCOC(=O)C(C)(C)Oc1ccc(Cl)cc1`, the molecule was called inactive in experiment [4] and in experiment [6].
As for `CC=Cc1ccc(O)c(OC)c1`, in the experiment with DIO3 (gene 1735), the AC50 was 14.9 µM (active).
As to `CNCc1cc(F)ccc1Oc1ccc(Cl)c(Cl)c1`, the molecule was called inactive in experiment [4] and in experiment [6].
For `CN[C@H]1CC[C@@H](c2ccc(Cl)c(Cl)c2)c2ccc(S(N)(=O)=O)cc21`, in the experiment with DIO3 (gene 1735), the AC50 is 45.9 µM (active). Moreover, the result in experiment [4] and in experiment [6] was inactive.
Consider `COc1ccc2c(c1)c(CC(=O)O)c(C)n2C(=O)c1ccc(Cl)cc1`, for which the molecule was called inactive in experiment [4] and in experiment [6].
Consider `O=c1[nH]cc(F)c(=O)[nH]1`, for which the AC50 in experiment [1] is 0.913 µM (active); in experiment [2], 0.607 µM (active); in experiment [3], 2.48 µM (active); in experiment [5] it was 3.24 µM (active); in experiment [7], 0.756 µM (active).
Turning to `COc1cc(-c2nc(NC(=O)c3cc4cc(C)cc(C)c4n3CC(=O)O)sc2CCC2CCCCC2)c(OC)cc1Cl`, the AC50 with DIO3 (gene 1735) is 8.64 µM (active).
For the molecule `c1cc(-c2ccncc2)ccn1`, the outcome in experiment [4] and in experiment [6] was inactive.
Regarding `CC1=C(/C=C/C(C)=C/C=C/C(C)=C/CO)C(C)(C)CCC1`, in the experiment with DIO3 (gene 1735), the concentration at half-maximal activity (AC50) was 28.3 µM (active).
Consider `FC(F)(F)C(F)(F)C(F)(F)C(F)(F)C(F)(F)C(F)(F)CCI`, for which the call in experiment [1], in experiment [2], in experiment [4], in experiment [5] and in experiment [7] was inactive.
For `C=CCc1ccc(O)c(OC)c1`, the result in experiment [1], in experiment [2], in experiment [3], in experiment [4], in experiment [5] and in experiment [6] was inactive. In experiment [7], the molecule was classed as inactive.
For the molecule `Cc1ccc(C(C)C)c(O)c1`, the outcome in experiment [4] was inactive.

As usually defined, the AC50 is the concentration giving half of the maximal activity seen.
